The values that follow come from PubChem BioAssay.

For assay [1], the target named is Albumin (Bos taurus) (UniProt P02769). Briefly: compounds binding labelled BSA control protein – biochemical, small-molecule microarray, Alexa647 label, 635/667 nm fluorescence, artefact control for SMM control protein annotation, profiling panel (AID 1118).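 Also: score merges 667 nm emission intensity and signal-to-noise per printed compound spot.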 The settings on record: BSA-A647 binding, fluorescence 635 nm, higher = more signal.
Sequence of Albumin (Bos taurus) (P02769 whole entry, looked up): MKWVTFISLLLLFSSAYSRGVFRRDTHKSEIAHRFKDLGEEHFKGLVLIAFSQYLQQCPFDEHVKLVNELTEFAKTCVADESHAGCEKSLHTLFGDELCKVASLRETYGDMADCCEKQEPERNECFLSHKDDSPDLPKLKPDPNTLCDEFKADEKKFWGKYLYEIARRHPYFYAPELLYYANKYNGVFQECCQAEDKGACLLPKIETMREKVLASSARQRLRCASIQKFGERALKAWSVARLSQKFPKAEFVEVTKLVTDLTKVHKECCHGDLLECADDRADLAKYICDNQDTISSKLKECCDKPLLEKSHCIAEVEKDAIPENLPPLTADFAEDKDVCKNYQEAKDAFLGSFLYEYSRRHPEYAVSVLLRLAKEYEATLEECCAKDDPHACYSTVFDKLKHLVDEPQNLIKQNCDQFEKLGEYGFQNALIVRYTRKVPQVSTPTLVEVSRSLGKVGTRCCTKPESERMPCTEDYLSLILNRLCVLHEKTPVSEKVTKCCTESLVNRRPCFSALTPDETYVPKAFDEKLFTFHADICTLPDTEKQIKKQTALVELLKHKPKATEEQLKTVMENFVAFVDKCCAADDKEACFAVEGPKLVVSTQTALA
Assay [2] in a line: probe aXIP binding to arrayed compounds – biochemical, NeuroSMM set, 635/667 nm fluorescence, primary screen (AID 1119).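 Also: probe is the protein aXip251-270 applied at 1 µg/mL to compound-printed slides; binding of probe to printed compounds measured as 667 nm fluorescence plus signal to noise.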 Conditions: small-molecule microarray, higher = more signal, called active from +8 up or from −8 down.
Assay [3] is described as follows: probe aNOTCH3 binding on compound microarray – biochemical, small-molecule microarray, 635/667 nm fluorescence, primary screen (AID 1120).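 Also: probe is a biotin-tagged antibody raised against NOTCH3 rather than NOTCH3 protein; score merges spot fluorescence near 667 nm with spot signal to noise.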 The settings on record: higher = more signal.
Assay [4] can be described thus: probe aNOTCH2 binding on compound microarray – biochemical, small-molecule microarray, 635/667 nm fluorescence, primary screen (AID 1121).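 Also: score merges feature fluorescence read at 667 nm with its signal to noise.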 Conditions: higher = more signal.
Assay [5] concerns the target Carbonic anhydrase 2 (Homo sapiens) (UniProt P00918). Description: compounds binding carbonic anhydrase 2 – biochemical, small-molecule microarray, Alexa647-labelled CAII, profiling panel (AID 1122). The settings on record: CAII-A647 binding fluorescence, higher = more signal.
Assay [6] in a line: COS7 lysate on small-molecule microarray, probe aHis, 635 nm (AID 1123).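 Also: z-score combines 667nm fluorescence intensity with signal-to-noise per printed compound spot.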 The settings on record: COS7 cell lysate, fluorescence, higher = more signal.
Assay [7] is described as follows: probe aLAP1 signal on lysate-treated microarray – cell lysate, small-molecule microarray, COS7 lysate, primary screen (AID 1124).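 Also: lysate comes from COS7 cells expressing LAP1 and is applied at 0.3 µg/mL; score merges spot fluorescence near 667 nm with signal-to-noise over triplicate slides.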 Conditions: probe aLAP1, fluorescence, higher = more signal.
Assay [8] deals with Sam68 (KHDRBS1). Briefly: compounds binding KHDRBS1 protein – biochemical, small-molecule microarray, 635 nm fluorescence, primary screen (AID 1125).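 Also: score merges 667 nm channel intensity with signal to noise over triplicate slides.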 Conditions: higher = more signal.
Assay [9] relates to Chordin-like protein 2 (CHRDL2). Description: compounds binding chordin-like 2 – biochemical, small-molecule microarray, 635 nm fluorescence, primary screen (AID 1126).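 Also: printed compound slides probed with Chrdl2 protein at 4 µg/mL for 1 h at 4 C; score merges 667 nm emission intensity with signal to noise over three replicate slides.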 Conditions: fluorescence 635 nm, higher = more signal.
The target in assay [10] is Concanavalin-A (Canavalia ensiformis) (UniProt P02866). Briefly: compounds binding concanavalin A lectin – biochemical, small-molecule microarray, Alexa647 label, 635 nm, artefact control for SMM control protein annotation, primary screen (AID 1127).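 Also: z combines 667 nm emission intensity with signal-to-noise across three replicate slides.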 The settings on record: ConA-A647 binding fluorescence, higher = more signal.
Sequence of Concanavalin-A (Canavalia ensiformis) (P02866 whole entry, looked up): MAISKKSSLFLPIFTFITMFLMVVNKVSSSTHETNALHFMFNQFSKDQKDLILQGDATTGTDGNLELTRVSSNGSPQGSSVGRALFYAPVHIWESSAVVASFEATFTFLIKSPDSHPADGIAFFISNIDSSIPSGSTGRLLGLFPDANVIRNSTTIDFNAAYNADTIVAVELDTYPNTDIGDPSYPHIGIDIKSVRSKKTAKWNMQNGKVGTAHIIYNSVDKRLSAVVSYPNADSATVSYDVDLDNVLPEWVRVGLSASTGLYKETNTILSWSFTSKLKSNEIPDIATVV

Calls of active or inactive are those of the source.

In the case of `C=CCNC(=O)[C@@H]1[C@H]2C(=O)O[C@H](c3ccccc3)[C@H](c3ccccc3)N2[C@H](c2ccc(O)cc2)[C@@]12C(=O)N(C(=O)OCCOC)c1ccc(C#CCNC(N)=O)cc12`, the composite z-score was 0.803 in assay [1]; -0.0247 in assay [3]; -0.0393 in assay [4]; 0.552 in assay [5]; 0.737 in assay [6]; 0.731 in assay [7]. Also, the composite z-score was found to be 1.16 in assay [8], 0.155 in [9] and 1.1 in assay [10]. The composite Z-score in assay [2] was 0.797 (inactive).

`CCCC[C@@H]1C[C@H]1[C@@H](NC(=O)c1ccco1)c1ccc(-c2ccccc2)cc1`: the composite z-score was 0.0697 in assay [1]; 0.0155 in [3]; 0.0474 in [4]; 0.344 in [5]; -0.66 in assay [6]; -0.305 in [7]. Besides, the composite z-score in assay [8] is 0.325; in assay [9], -0.33; in assay [10], 0.163. Besides, the composite Z-score in [2] was 0.572 (inactive).

Regarding `O=C1O[C@@H](c2ccccc2)[C@@H](c2ccccc2)N2[C@@H](c3ccccc3OCCO)[C@]3(C(=O)Nc4ccccc43)[C@@H](C(=O)Nc3nc4ccccc4s3)[C@H]12`, the composite z-score is 0.827 in assay [1]; 1.38 in assay [3]; -0.181 in assay [4]; 0.619 in assay [5]; 2.89 in assay [6]; 0.485 in assay [7]. The composite z-score in [8] was 1.25; in assay [9], -0.111; in assay [10], 1.16. Also, the composite Z-score in [2] is 0.703 (inactive).

In the case of `OCCCC1=CC(c2cccs2)N(Cc2cc3c(cc2Br)OCO3)CC1` (stereo not given), the composite z-score in assay [1] was 0.252; in assay [3], -0.0044; in [4], -0.147; in assay [5], 0.509; in [6], 0.713; in [7], 0.242. The composite z-score is 0.242 in assay [8], -0.0561 in assay [9] and 0.795 in assay [10]. Moreover, the composite Z-score in assay [2] is 0.027 (inactive).

For the compound `CCCC[C@@H]1C[C@H]1[C@@H](NC(=O)c1cccs1)c1ccc(-c2ccccc2)cc1`, the composite z-score in assay [1] is 0.1; in assay [3], 0.206; in [4] it was -0.14; in [5], 0.254; in assay [6], 0.874; in assay [7] it was -0.202. Moreover, the composite z-score was 0.393 in [8], 0.0355 in assay [9] and 0.432 in assay [10]. Besides, in assay [2], the composite Z-score is -0.252 (inactive).

Turning to `NCCCCCCNC(=O)[C@@H]1C[C@@H]2C(=O)NCC(=O)N2[C@@H]1c1ccc(O)cc1`, the composite z-score is 0.741 in [1]; -0.232 in assay [3]; -0.124 in assay [4]; 0.4 in [5]; 0.738 in assay [6]; 0.0946 in assay [7]. Besides, the composite z-score came out at 1.28 in [8], 1.17 in assay [9] and 1.17 in [10]. Also, the composite Z-score in assay [2] was 0.706 (inactive).

Regarding `CO[C@H]1O[C@H](CO)[C@@H](OC(=O)Nc2ccc(Oc3ccccc3)cc2)[C@H](OC(=O)Nc2ccc3c(c2)OCO3)[C@H]1OC(=O)Nc1ccc2c(c1)OCO2`, the composite z-score is 0.703 in [1]; 0.264 in assay [3]; 0.0976 in assay [4]; 0.471 in assay [5]; 2.19 in assay [6]; 0.763 in [7]. Further, the composite z-score in assay [8] was 1.3; in [9], 0.317; in assay [10] it was 1.12. In assay [2], the composite Z-score is 0.705 (inactive).

On to `COc1ccc(-c2cc3c(c(-c4ccc(Oc5ccccc5)cc4)n2)[Si](C(C)C)(C(C)C)OC3)cn1`, for which the composite z-score in assay [1] is -0.344; in [3], -0.0311; in [4] it was -0.132; in [5] it was -0.163; in assay [6], 0.0687; in assay [7], -0.232. For the same compound, the composite z-score was -0.0667 in assay [8], -0.0581 in assay [9] and 0.478 in [10]. Also, the composite Z-score in assay [2] is -0.108 (inactive).

Consider `CCCCN1CC=CC23O[C@@H]4C=CCCOC(=O)C4[C@H]2C(=O)N(CCCCCCO)[C@@H]3C1=O` (stereo not given in full), for which the composite z-score in assay [1] was 0.339; in [3], -0.275; in assay [4], -0.175; in assay [5] it was 0.876; in assay [6], 0.376; in assay [7] it was 0.316. For the same compound, the composite z-score in assay [8] was 0.474; in assay [9], -1; in [10], -0.254. Besides, the composite Z-score in assay [2] is 0.0289 (inactive).

Turning to `COC(=O)C(CC#Cc1ccc2c(c1)[C@]1(C(=O)N2)[C@H](C(=O)Nc2nc3ccccc3s2)[C@H]2C(=O)O[C@H](c3ccccc3)[C@H](c3ccccc3)N2[C@@H]1c1ccccc1OCCO)C(=O)OC`, the composite z-score is 0.987 in assay [1]; 0.116 in [3]; -0.0859 in assay [4]; 0.663 in assay [5]; 1.69 in [6]; 0.636 in [7]. In addition, the composite z-score in assay [8] was 1.3; in assay [9], -0.154; in assay [10], 1.14. Moreover, the composite Z-score in assay [2] is -0.323 (inactive).

`COc1cc(Br)cc(C(O)C2C=CC3C(=O)N(C)C(=O)C3N2N2CCCCC2)c1OC` (stereo not given): the composite z-score was 0.435 in [1]; -0.165 in [3]; -0.0708 in assay [4]; 0.707 in [5]; 1.28 in [6]; 0.112 in [7]. Moreover, the composite z-score in assay [8] was -0.309; in assay [9], -1.39; in [10], 0.18. The composite Z-score in assay [2] was 1.94 (inactive).
